Shiga toxin inh: A qHTS for Small Molecule Inhibitors of Shiga Toxin. Vero cells, Shiga toxin protein synthesis inhibition reporter. inhibition, % at 38.7 µM. 290,000 tested, 9.2% active; in the data active = inhibition mostly above about 28%, no sharp cut-off; inactive = mostly below about 43%
SARS PLP yeast: qHTS of Yeast-based Assay for SARS-CoV PLP; S. cerevisiae expressing SARS-CoV PLpro, growth rescue; Potency, µM (series often up to 32.9 µM), most hits filed as activators; 330,000 tested, 0.19% active; calls by dose curve; also: nearly all actives have a fitted effect of over 55% in size
Pf growth 48h: Primary qHTS for delayed death inhibitors of the malarial parasite plastid, 48 hour incubation | P. falciparum luciferase growth in erythrocytes, 48 h | Potency, µM (highest dose often 28.7 µM), actives largely listed as inhibitors | 310,000 tested, 5.9% active
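Luciferase-expressing P. falciparum in infected erythrocytes (2% hematocrit, 0.1% parasitemia final) in RPMI 1640/0.5% Albumax were exposed to compound for 48 hours at 37 C, 5% CO2; growth read as luminescence.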
Pf growth 96h: Primary qHTS for delayed death inhibitors of the malarial parasite plastid, 96 hour incubation | P. falciparum luciferase reporter growth, 96 h | AID 504834, 2011 | Potency, µM (top dose mostly 28.7 µM), usual class: inhibitors | 320,000 tested, 6.9% active
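Plates of compound plus infected erythrocytes (2% hematocrit, 0.05% parasitemia final) incubate 96 hours, 37 C, 5% CO2. Detection reagent added; reduced luminescence from the parasites' luciferase reporter flags inhibition.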
CHX counter: Cycloheximide Counterscreen for Small Molecule Inhibitors of Shiga Toxin; cell reporter, cycloheximide protein synthesis inhibition counterscreen; max response, %; 300,000 tested, 12% active; AID 2314, 2010; in the data active = max response mostly above about 13%, no sharp cut-off; inactive = mostly below about 14%; also: read at 38.3 µM for the half of the compounds with a filed dose
AMA1-RON2 inh: qHTS for Inhibitors of AMA1-RON; Towards Development of Antimalarial Drug Lead: Primary Screen; Plasmodium falciparum AMA1 (3D7) - RON2 peptide interaction; Potency, µM (titrated, usually from 58.2 µM), actives largely listed as inhibitors; AlphaScreen AMA1-biotinylated RON2 peptide binding; 360,000 tested, 0.2% active; also: nearly all actives have a fitted effect of over 45% in size
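AMA1 (3D7) with his tag at 25 nM final met compounds first, then biotinylated RON2 peptide at 25 nM; detection used donor plus acceptor beads, 10 µg/mL apiece, read by AlphaScreen after 30 min at room temperature.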
Large screens that a line does not name were inactive. An excerpt weighted towards active compounds, which were near 19% of everything screened. Unless noted, calls follow the shape of the dose curve; as a rule, active = well fitted curve in the direction sought with a large enough effect; inconclusive = small, poorly fitted or top-dose-only effect, or another doubt; inactive = no such curve, though single readings can be large; an effect the other way counts as inactive or inconclusive.

Cc1[nH]c2c(C)cccc2c1CCNS(=O)(=O)c1cccc([N+](=O)[O-])c1	none
O=C(N/N=C/c1cccnc1)c1ccco1	Shiga toxin inh 65.6, CHX counter 26.4
COc1cc2oc(-c3ccc(O)cc3)cc(=O)c2c(OC)c1O	Pf growth 48h inconclusive, Pf growth 96h inconclusive
COc1ccc(-c2csc(C)n2)cc1OC	none (no result: Pf growth 48h)
CCc1cc2c(=O)c(-c3cnn(-c4ccccc4)c3)c(C(F)(F)F)oc2c(CN(C)C)c1O	Pf growth 48h 6.57µM (no result: Pf growth 96h)
COc1ccccc1NC(=O)CSc1nnnn1C1CCCC1	none
COc1ccc(NC(c2ccccc2F)P(=O)(Oc2ccccc2)Oc2ccccc2)cc1 (stereo not drawn)	Pf growth 48h inconclusive, Pf growth 96h inconclusive, AMA1-RON2 inh inconclusive
C=CCNc1nc(NCc2ccco2)nc(OCC)n1	none
Cc1[nH]n(-c2ccccc2)c(=O)c1N=Nc1cccc(C(=O)O)c1	CHX counter 42 (no result: Shiga toxin inh)
Nc1nc(-c2ccccc2Cl)cs1	none (no result: Shiga toxin inh, SARS PLP yeast, Pf growth 48h, Pf growth 96h, CHX counter)
CCN(CC)c1ccc(C(=O)NNC(=O)CNC(=O)c2ccco2)cc1	Pf growth 48h inconclusive (no result: Shiga toxin inh, CHX counter)
Cc1nn(C)c2ncc(C(=O)c3ccccc3O)cc12	none
CC(C)c1ccc(C2(O)C(=O)Nc3cc(Br)ccc32)c(O)c1 (stereo not drawn)	Pf growth 48h 13µM, Pf growth 96h 13µM
O=c1c2ccccc2nc(/C=C/c2ccc3c(c2)OCO3)n1-c1ccccc1	Pf growth 48h inconclusive, Pf growth 96h 10.4µM
COc1c2c(c(CCC(=O)O)c3c1C=CC(C)(C)O3)OC(C)(C)C=C2	none (no result: Shiga toxin inh, SARS PLP yeast, Pf growth 48h, Pf growth 96h, CHX counter)
Cc1ccccc1OCCSc1nnc(C)n1-c1ccccc1	CHX counter 19.0 (no result: Pf growth 48h)
Nc1nc(-c2ccc3c(c2)CCCC3)cs1	Shiga toxin inh 93, CHX counter 36
COc1ccc(NC(c2ccccc2)P(=O)(Oc2ccccc2)Oc2ccccc2)cc1 (stereo not drawn)	CHX counter 11
CN(C)/C=C1\C(=O)N(c2ccc(Cl)cc2)CS1(=O)=O	Shiga toxin inh 86, CHX counter 36
N#CCCN(CCN1CCCC1)S(=O)(=O)c1ccc(-c2ccc([N+](=O)[O-])cc2)cc1	none
Cc1ccc(C(=O)Nc2ncc(Cc3ccc(F)cc3)s2)o1	Shiga toxin inh 156.4, Pf growth 96h inconclusive, CHX counter 41.4
COc1ccc(/C(C)=N/NC(=O)c2ccc(N(C)C)cc2)cc1	Pf growth 48h inconclusive, Pf growth 96h 0.59µM
CCN(CC(=O)Nc1c(F)cccc1F)C(=O)Cc1sc(C)nc1-c1ccc(F)cc1	Pf growth 48h inconclusive (no result: Shiga toxin inh, CHX counter)
COc1ccc(N=c2oc3c(OC)cccc3cc2C(=O)NCc2ccco2)cc1OC	Pf growth 48h inconclusive
CCOC(=O)C1=C(N)OC2=C(C(=O)CC(C)(C)C2)C1c1ccco1 (stereo not drawn)	none
N#CC(=C1Nc2ccccc2N1)S(=O)(=O)c1ccccc1	none
CCN(CC(=O)Nc1cc(Cl)ccc1C)C(=O)Cc1sc(C)nc1-c1ccc(F)cc1	Pf growth 48h inconclusive, Pf growth 96h 4.7µM (no result: Shiga toxin inh, CHX counter)
Cc1ccc(C2CC(c3ccccc3)n3ncnc3N2)cc1 (stereo not drawn)	Pf growth 96h 13µM
CCCN(CC(=O)Nc1ccccc1C)C(=O)c1ccc(N2CCCC2=O)cc1	Pf growth 96h inconclusive (no result: Shiga toxin inh, CHX counter)
CCOc1ccc(N(CC(=O)NCc2ccc(OC)cc2)S(C)(=O)=O)cc1	Shiga toxin inh 56, CHX counter 34
Cc1cc(F)ccc1S(=O)(=O)N1CCCOC1CNC(=O)C(=O)NCc1ccncc1 (stereo not drawn)	Pf growth 96h inconclusive
CCOc1ccc(/C=N/Nc2ccccn2)cc1	Shiga toxin inh 70, CHX counter 34
Cc1cc(C(=O)N2CCCC(N3CCN(c4cccc(Cl)c4)CC3)C2)no1 (stereo not drawn)	SARS PLP yeast inconclusive
CC(C)Nc1cc(C(C)(C)C)nc2c(-c3ccccc3)cnn12	Shiga toxin inh 151, Pf growth 48h inconclusive, Pf growth 96h 13µM, CHX counter 55
COC(=O)[C@@H]1CC[C@H](C)[C@@H](c2ccc(C)cc2)N1C(=O)c1ccc(/C=N/OC[C@@H](O)COCc2ccco2)cc1	Pf growth 48h 6.6µM, Pf growth 96h 6.6µM (no result: AMA1-RON2 inh)
COCC1CCCCC1OS(N)(=O)=O (stereo not drawn)	none
Cc1cccc(N=Nc2c(C)c(C#N)c(O)[nH]c2=O)c1	CHX counter 14
COc1ccc(OCc2cc(-c3ccc(Cl)cc3)no2)cc1	none
COc1ccccc1S(=O)(=O)Nc1cccc(S(=O)(=O)N2CCCC2)c1	none (no result: Shiga toxin inh, Pf growth 48h, Pf growth 96h, CHX counter)
Cc1csc(NC(=O)CCCC(=O)c2ccccc2)n1	Shiga toxin inh 50, Pf growth 96h inconclusive, CHX counter 22
O=C(CCCc1cccs1)Nc1nc2c(s1)CCCC2	Shiga toxin inh 30, CHX counter 57
COc1ccc(CN2C(=O)CSCC2(C)C(=O)NC(C)C)cc1 (stereo not drawn)	none (no result: Shiga toxin inh, SARS PLP yeast, Pf growth 48h, Pf growth 96h, CHX counter)
CC1(C)CC(=O)c2sc(N3CCCCC3)nc2C1	Shiga toxin inh 92, CHX counter 29
O=C(Nc1cccc([N+](=O)[O-])c1)c1ccc2ccccc2c1O	CHX counter 37.3
COc1ccccc1OCc1cc(-c2ccccc2)no1	Shiga toxin inh 89, CHX counter 68
O=C(/C=C/c1ccc([N+](=O)[O-])cc1)NCCN1C(=O)S/C(=C\c2ccc(F)cc2)C1=O	none
O=C(CSc1nnnn1C1CCCC1)NCc1ccc2c(c1)OCO2	Pf growth 96h 10µM
O=C(Nc1nnc([C@H]2C[C@H](O)[C@@H](CO)O2)s1)c1ccccc1F	none (no result: Shiga toxin inh, SARS PLP yeast, Pf growth 48h, Pf growth 96h, CHX counter)
CN1c2ccccc2C(=O)N2CCc3c([nH]c4ccccc34)C21 (stereo not drawn)	none (no result: SARS PLP yeast, Pf growth 48h, Pf growth 96h, AMA1-RON2 inh)
COc1ccc(C(=O)c2sc(Nc3ccccc3)nc2N)cc1OC	Pf growth 48h inconclusive, Pf growth 96h inconclusive
O=C(CCS(=O)(=O)Cc1ccccc1)Nc1nc2c(s1)CCCC2	none
CN1CCc2ccccc2Cc2[nH]c3ccccc3c2CC1	Pf growth 48h 8.3µM, Pf growth 96h 6.6µM (no result: Shiga toxin inh, SARS PLP yeast, CHX counter)
CCOC(=O)CN1C(=O)C(Sc2n[nH]c(-c3ccccc3)n2)CCc2ccccc21 (stereo not drawn)	Pf growth 96h 5.86µM (no result: Pf growth 48h)
Cc1c(C(=O)N2CCCc3ccccc32)oc2ccc(S(=O)(=O)N3CCOCC3)cc12	Pf growth 48h inconclusive
Cc1[nH]c2ccccc2c1C(=O)C(=O)N(C)C1CCCCC1	Pf growth 48h 2.62µM, Pf growth 96h 2.62µM
CCN(CC)CCNC(=O)c1ccc(NC(=O)c2ccc(-n3cncn3)c([N+](=O)[O-])c2)cc1	none (no result: Shiga toxin inh, SARS PLP yeast, Pf growth 48h, Pf growth 96h, CHX counter)
O=C(c1cc2cc(Br)ccc2[nH]1)N1CCc2ccccc21	Pf growth 48h inconclusive, Pf growth 96h 1.5µM, CHX counter 19
COC(=O)NNC(=O)COc1ccccc1C	none
COc1ccc(C(=O)N/N=C(/C)c2ccc(N3CCCCC3)cc2)cc1	Shiga toxin inh 74, CHX counter 30
CCNS(=O)(=O)c1ccc(CCC(=O)Nc2ccc3c(c2)OCCO3)cc1	Pf growth 48h 9.28µM, Pf growth 96h inconclusive (no result: Shiga toxin inh)
COc1ccc(C(=O)C[n+]2cc(-c3ccc(OC)cc3)n3c2CCCC3)cc1	Pf growth 48h 1.2µM, Pf growth 96h 1.5µM

Screening results deposited in PubChem by National Center for Advancing Translational Sciences (NCATS).
